Rows were chosen to be rich in hits. Some 2.2% of all compounds tested hit in one or more screens of this group.
APP transl inh: APP translation inhibition. SH-SY5Y APP 5'UTR-luciferase reporter, luminescence. inhibition, % at 2 µM. 190,000 tested, 0.82% active. AID 1285;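 active = inhibition above a set limit, derived from the sample mean plus 3 SD, cut at about 45% in these data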
BaF3 parental: parental Ba/F3 viability inhibition as JAK2V617F counter-screen; CellTiter-Glo ATP luminescence; inhibition, % at 5.6 µM; 220,000 tested, 1.1% active; AID 1486;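 active = inhibition above a per-campaign cutoff, the mean inhibition of all tested compounds plus 3 SD, cut at about 27% in these data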
KLF5 inhibitor: kruppel-like factor 5 inhibition; DLD-1 KLF5 promoter-luciferase reporter, luminescence; inhibition, % at 5 µM; 290,000 tested, 0.23% active;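 active = inhibition above a per-plate limit of that plate's mean compound inhibition plus 3 SD, cut at about 60% in these data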;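 note: higher means less KLF5 promoter-driven luciferase light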
IEC-6 tox: counter-screen for KLF5 inhibitors: cytotoxicity in IEC-6 cells | IEC-6 cytotoxicity, luminescence viability | inhibition, % at 5 µM | 290,000 tested, 0.78% active | AID 1825; in the data active = inhibition above about 22%
Ba/F3 V617F tox: lowers viability of Ba/F3 cells expressing EpoR and JAK2V617F; ATP luminescence; inhibition, % at 5.6 µM; 220,000 tested, 1.1% active; AID 1446;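 active = inhibition above the campaign mean plus 3 SD over all tested compounds, cut at about 24% in these data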;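 note: cytokine-independent growth of Ba/F3 cells driven by EpoR plus mutant JAK2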
aSyn UTR inh: 5' untranslated region of α-synuclein, MLPCN primary screen; inhibition, % (tested at 7.5 µM); 300,000 tested, 0.82% active; alpha-synuclein 5'UTR reporter, inhibitor activity; AID 1813; in the data active = inhibition above about 60%;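 note: H4 neuroglioblastoma cells stably carrying SNCA 5'UTR luciferase fusion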
Of the large screens only hits and unclear results are named; the others gave an inactive call.

CC1=CC(C)(C)Nc2ccccc21	aSyn UTR inh 91.8
O=C(CN(c1ccc(Cl)cc1)S(=O)(=O)c1ccc(Cl)c([N+](=O)[O-])c1)NCCc1ccccc1	aSyn UTR inh 106
C=CCN1C(=O)/C(=C\C(C)=C\c2ccccc2)SC1=S	none (no result: APP transl inh, BaF3 parental, Ba/F3 V617F tox)
CCOc1ccccc1N1CCN(C(=O)c2ccc(OCC(=O)N3CCOCC3)c(OC)c2)CC1	none (no result: APP transl inh, BaF3 parental, Ba/F3 V617F tox)
Cc1nc(NC(C)c2ccccc2)c2oc3ccccc3c2n1 (centres undefined)	BaF3 parental 35
O=C(NCc1ccco1)c1ccc(Cn2c(=O)c3ccccc3n(Cc3cccc(Cl)c3)c2=O)cc1	aSyn UTR inh 64
C#CC[N+](C)(C)CCCCCCCCCCCC	BaF3 parental 76, Ba/F3 V617F tox 80, aSyn UTR inh 77
O=C(CSc1nc2ccccc2n1Cc1ccc(Cl)cc1)N/N=C/c1ccc(C(=O)O)cc1	APP transl inh 54
COc1ccc2oc(=O)c(/C(C)=N/Nc3nc(-c4cc(C)ccc4C)cs3)cc2c1	none
CCC1=NN2C(=N)/C(=C\c3ccc(OCc4cc(=O)n5nc(CC)sc5n4)c(OC)c3)C(=O)N=C2S1	none
CC(/C=C1\SC(=S)N(CCCC(=O)Nc2ccc(C(=O)O)cc2)C1=O)=C\c1ccccc1	none
COC(=O)c1ccc(-n2c(C)cc(C(=O)CSc3cccc[n+]3[O-])c2C)cc1	none
CCOc1ccc(N(CC(=O)Nc2ccc(C)cc2)S(=O)(=O)c2c(C)noc2C)cc1	none
O=C(COc1ccc(Cl)cc1)Nc1ccc2c(c1)C(=O)NC2=O	none (no result: APP transl inh, BaF3 parental, Ba/F3 V617F tox)
CC(=O)N(C)c1cccc([N+](=O)[O-])c1	APP transl inh 87
Cc1cc(Nc2ccccc2)nc(NCc2ccccc2)n1	none
CCOC(=O)N1CCN(S(=O)(=O)c2ccc(C(=O)NNc3nc4c(C)cccc4s3)cc2)CC1	none
CNC(=S)N(CCc1c(C)[nH]c2ccc(OC)cc12)Cc1ccco1	none (no result: APP transl inh, BaF3 parental, Ba/F3 V617F tox)
O=C(/C=C/c1cccc([N+](=O)[O-])c1)c1ccc([N+](=O)[O-])o1	aSyn UTR inh 71 (no result: APP transl inh, BaF3 parental, KLF5 inhibitor, IEC-6 tox, Ba/F3 V617F tox)
COc1ccccc1NC(=O)c1ccccc1C(=O)Nc1ccccc1OC	none (no result: APP transl inh, BaF3 parental, Ba/F3 V617F tox)
CC(C)CCNC(=O)c1ccc(OC2CCN(S(=O)(=O)N(C)C)CC2)cc1	BaF3 parental 27
C#CC[N+]1(CC#Cc2ccc(C)cc2)CCCCC1	BaF3 parental 66, Ba/F3 V617F tox 69
Cc1ccc(-n2c(SCC(=O)Nc3ccc(N4CCOCC4)cc3)nc3ccccc3c2=O)cc1	none
O=C(C(=O)N1CCCC1)c1c(-c2ccccc2)[nH]c2ccccc12	none (no result: APP transl inh, BaF3 parental, Ba/F3 V617F tox)
CC(C)(C)c1ccccc1NC(=S)NC1CCCCC1	BaF3 parental 40
COC(=O)c1[nH]c2ccc(F)cc2c1NS(=O)(=O)c1ccc(OC)cc1	APP transl inh 89, BaF3 parental 61, IEC-6 tox 52, Ba/F3 V617F tox 81, aSyn UTR inh 100
Cc1ccc(NC(=S)NNC(=O)CSc2nc3ccccc3c(=O)n2-c2ccc(C)cc2)cc1	BaF3 parental 43
O=c1c2[nH]c3ccccc3c2ncn1CCC1=CCCCC1	none
O=C(Nc1nc2ccccc2[nH]1)c1cc2ccccc2o1	none
O=C(Nc1ccc2nc(-c3cccs3)[nH]c2c1)c1cccs1	none
CC(=O)Oc1c(C)c(=O)n(C)c2ccccc12	BaF3 parental 42, Ba/F3 V617F tox 66
Cc1nnn(-c2nonc2N)c1C(=O)N/N=C/c1cccc2ccccc12	none
C[n+]1c2n(c3ccccc31)N=C(c1cc(C(C)(C)C)c(O)c(C(C)(C)C)c1)CS2	BaF3 parental 78.7, Ba/F3 V617F tox 98.6, aSyn UTR inh 68.5
Cc1c(CCOC(=O)CC23CC4CC(CC(C4)C2)C3)sc[n+]1Cc1ccccc1	BaF3 parental 41, Ba/F3 V617F tox 29
COc1ccc(CNC(C)C2COc3ccccc3O2)c(OC)c1 (centres undefined)	BaF3 parental 96
O=C(O)CSc1nnc(-c2ccc3c(c2)OCO3)o1	none
CC(=O)c1cccc(N=c2scc(-c3ccc(S(=O)(=O)N4CCOCC4)cc3)n2CCO)c1	BaF3 parental 47.3, Ba/F3 V617F tox 42.8
Cc1ccc(-c2c(C(=O)N/N=C/c3c[nH]c4ccccc34)nnn2-c2nonc2N)cc1	none (no result: APP transl inh, BaF3 parental, Ba/F3 V617F tox)
CCCCCCCC1CC(CSc2ncn[nH]2)OC1=O (centres undefined)	APP transl inh 49.4
Cc1ccc2nc(/C(C#N)=C\c3ccc([N+](=O)[O-])o3)[nH]c2c1	none
COc1ccc(Nc2cc3n(c(=O)n2)CCc2cc(OC)c(OC)cc2-3)c(C)c1	aSyn UTR inh 80 (no result: APP transl inh, BaF3 parental, Ba/F3 V617F tox)
CCOc1ccc(N(C)C(=O)CCc2nnc3ccc(N4CCCCC4)nn23)cc1	none (no result: APP transl inh, BaF3 parental, Ba/F3 V617F tox)
CC1=C(C#N)C(c2ccccc2)C2=C(N1)c1ccccc1C2=O (centres undefined)	APP transl inh 77.5
Cc1ccc(C(c2cc(Cl)c3cccnc3c2O)N2CCN(C)CC2)cc1 (centres undefined)	aSyn UTR inh 66 (no result: APP transl inh, BaF3 parental, Ba/F3 V617F tox)
CCOc1cccc(-c2c(C(=O)N/N=C/c3ccc(Br)cc3)nnn2-c2nonc2N)c1	none (no result: APP transl inh, BaF3 parental, Ba/F3 V617F tox)
CCCCCC[N+](C)(C)CCSSCC[N+](C)(C)CCCCCC	none (no result: APP transl inh)
Cc1cc(C)n(CCCNC(=O)CCNS(=O)(=O)c2ccccc2C(F)(F)F)n1	none (no result: APP transl inh, BaF3 parental, Ba/F3 V617F tox)
CC1(C)COCN1S(=O)(=O)c1ccc(C(=O)Nc2nnc(-c3ccc(Cl)s3)o2)cc1	aSyn UTR inh 92
Cc1cc(NC(=O)CSc2nnc(C3CC3)n2N)c([N+](=O)[O-])cc1C	BaF3 parental 80.6
COc1ccc(C)cc1S(=O)(=O)N1CCN(C(=O)c2ncoc2-c2cccc(F)c2)CC1	none (no result: APP transl inh, BaF3 parental, Ba/F3 V617F tox)
Cc1nnc(SCc2cc(=O)[nH]c(/N=C(\N)Nc3ccccc3)n2)s1	none (no result: APP transl inh)
Cc1ccc(C)c(-n2cc(CN3CCCN(C=O)CC3)c(-c3ccccc3)n2)c1	none
Cc1ccc(S(=O)(=O)NC(Cc2ccccc2)C(=O)O)cc1C (centres undefined)	none (no result: APP transl inh, BaF3 parental, Ba/F3 V617F tox)
CN(C)c1ccc(/C=N/N2CCN(c3ccccn3)CC2)cc1	BaF3 parental 57, Ba/F3 V617F tox 35 (no result: APP transl inh)
CCOc1ccc(Nc2nc3cc(S(=O)(=O)N(CC)CC)ccc3o2)cc1	aSyn UTR inh 78
Cc1ccc(NC(=S)N(Cc2cccc(Br)c2)CC2CCC(C(=O)O)CC2)cc1 (centres undefined)	none
O=C(CSc1ccc2nnc(-c3ccccn3)n2n1)N1CCOCC1	APP transl inh 59
CCOC(=O)C1(Cc2cccc(Cl)c2)CCCN(C(=O)CCN2CCCC2=O)C1 (centres undefined)	none (no result: APP transl inh, BaF3 parental, Ba/F3 V617F tox)
CCCC/C(C)=N/NC(=O)CN(c1ccc(Br)cc1)S(=O)(=O)c1ccccc1	none
CCOC(=O)N1CCN(S(=O)(=O)c2ccc(C(=O)NNc3nc4c(C)cc(C)cc4s3)cc2)CC1	aSyn UTR inh 71
Cc1ccc(CNCC(O)(c2ccccc2)c2ccc(Cl)cc2)cc1 (centres undefined)	BaF3 parental 29.1
